# Results as given in publication PMC7862700, “An all-to-all approach to the identification of sequence-specific readers for epigenetic DNA modifications on cytosine”.
# Key:
# Assay in all cases: DAPPL (digital affinity profiling via proximity ligation, sequencing); 10 mM Tris-HCl pH 7.5, 50 mM NaCl, 1 mM DTT, 4% glycerol, room temperature, 30 min; GST-TFs on glutathione beads, 16-mer random dsDNA library, 0.1% formaldehyde crosslink after washing; high values mean tight binding
# Settings in all cases: protein: recombinant; tags: N-terminal GST; dsDNA, one strand shown
# [1] = target: ETV1 (Homo sapiens, UniProt P50549 1-477)
# Method in brief: (§1)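 In yeast, human transcription factors were expressed with a GST fusion, then pulled down on glutathione beads and given DNA barcodes. Pooled with a tag-only sample, they were exposed to 200 nmole of a 16-mer random double-stranded DNA library (Tris/NaCl/DTT/glycerol buffer, room temperature, 30 min), washed, crosslinked with 0.1% formaldehyde, proximity-ligated using BsaI/T4 ligase for 1 h at 37 °C, PCR-amplified and read on an Illumina NextSeq500. Each hexamer's frequency of reads for a factor, divided by the matching frequency for the tag-only sample, gives the binding signal.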
# [2] = target: T1, ERF (Homo sapiens, UniProt P50548 1-548)
# T1 sequence: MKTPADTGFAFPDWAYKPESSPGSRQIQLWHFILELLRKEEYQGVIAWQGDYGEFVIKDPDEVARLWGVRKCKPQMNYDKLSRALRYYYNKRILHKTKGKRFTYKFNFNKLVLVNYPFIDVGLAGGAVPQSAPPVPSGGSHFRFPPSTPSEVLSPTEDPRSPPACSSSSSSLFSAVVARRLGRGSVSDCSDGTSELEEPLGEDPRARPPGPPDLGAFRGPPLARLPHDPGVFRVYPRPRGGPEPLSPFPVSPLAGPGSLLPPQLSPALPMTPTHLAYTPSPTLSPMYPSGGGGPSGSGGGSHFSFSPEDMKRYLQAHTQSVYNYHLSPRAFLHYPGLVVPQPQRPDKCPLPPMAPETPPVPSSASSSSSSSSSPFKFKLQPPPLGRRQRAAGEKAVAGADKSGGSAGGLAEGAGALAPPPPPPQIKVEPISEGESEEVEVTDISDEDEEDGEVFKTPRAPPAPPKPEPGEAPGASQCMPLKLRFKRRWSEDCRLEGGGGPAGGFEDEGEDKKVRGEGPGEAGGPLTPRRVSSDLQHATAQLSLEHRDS
# Method in brief: as §1
# [3] = target: T2, ETV3L (Homo sapiens, UniProt Q6ZN32 1-361)
# T2 sequence: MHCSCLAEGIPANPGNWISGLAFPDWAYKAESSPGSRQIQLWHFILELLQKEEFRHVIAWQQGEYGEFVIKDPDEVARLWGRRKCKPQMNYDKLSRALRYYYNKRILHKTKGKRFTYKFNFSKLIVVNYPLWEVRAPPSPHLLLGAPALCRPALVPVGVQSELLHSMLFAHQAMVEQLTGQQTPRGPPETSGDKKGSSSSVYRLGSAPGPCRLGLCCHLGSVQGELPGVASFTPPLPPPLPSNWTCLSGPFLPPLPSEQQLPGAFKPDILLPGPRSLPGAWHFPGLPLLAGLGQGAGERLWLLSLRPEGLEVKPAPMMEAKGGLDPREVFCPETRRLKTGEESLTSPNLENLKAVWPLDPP
# Method in brief: as §1
# [4] = target: T3, ETS2 (Homo sapiens, UniProt P15036 1-469)
# T3 sequence: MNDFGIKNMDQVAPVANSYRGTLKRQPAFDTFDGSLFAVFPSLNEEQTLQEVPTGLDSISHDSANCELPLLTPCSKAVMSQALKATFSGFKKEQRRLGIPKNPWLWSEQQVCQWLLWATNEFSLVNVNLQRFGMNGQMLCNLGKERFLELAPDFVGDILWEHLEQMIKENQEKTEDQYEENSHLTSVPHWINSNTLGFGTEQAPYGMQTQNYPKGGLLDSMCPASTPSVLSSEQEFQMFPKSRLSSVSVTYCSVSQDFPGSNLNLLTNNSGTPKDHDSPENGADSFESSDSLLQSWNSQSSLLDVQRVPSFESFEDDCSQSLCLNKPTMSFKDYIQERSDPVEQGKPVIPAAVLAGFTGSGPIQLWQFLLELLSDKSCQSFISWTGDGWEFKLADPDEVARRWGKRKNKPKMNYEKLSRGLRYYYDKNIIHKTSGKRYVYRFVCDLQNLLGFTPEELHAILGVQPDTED
# Method in brief: as §1
# [5] = target: T4, SPDEF (Homo sapiens, UniProt O95238 1-335)
# T4 sequence: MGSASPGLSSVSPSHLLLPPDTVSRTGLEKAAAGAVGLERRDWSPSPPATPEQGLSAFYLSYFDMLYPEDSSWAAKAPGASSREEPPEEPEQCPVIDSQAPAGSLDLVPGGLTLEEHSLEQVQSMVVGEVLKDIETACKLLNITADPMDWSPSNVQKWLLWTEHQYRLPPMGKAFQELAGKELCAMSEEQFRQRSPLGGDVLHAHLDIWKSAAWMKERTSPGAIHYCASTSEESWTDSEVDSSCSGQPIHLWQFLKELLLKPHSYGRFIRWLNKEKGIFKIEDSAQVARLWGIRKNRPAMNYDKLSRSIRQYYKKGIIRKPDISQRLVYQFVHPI
# Method in brief: as §1
# [6] = target: T5, ETV7 (Homo sapiens, UniProt Q9Y603 1-341)
# T5 sequence: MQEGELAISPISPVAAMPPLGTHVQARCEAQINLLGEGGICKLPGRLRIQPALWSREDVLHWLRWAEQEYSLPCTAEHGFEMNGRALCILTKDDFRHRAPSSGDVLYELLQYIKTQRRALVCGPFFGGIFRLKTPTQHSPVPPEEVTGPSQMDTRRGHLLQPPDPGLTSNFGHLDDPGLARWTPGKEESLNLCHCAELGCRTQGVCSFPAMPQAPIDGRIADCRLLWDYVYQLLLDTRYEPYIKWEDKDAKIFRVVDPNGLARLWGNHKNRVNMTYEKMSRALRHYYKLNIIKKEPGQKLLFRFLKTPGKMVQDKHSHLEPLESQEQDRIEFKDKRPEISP
# Method in brief: as §1
# [7] = target: T6, ELF5 (Homo sapiens, UniProt Q9UKW6-2 1-255)
# T6 sequence: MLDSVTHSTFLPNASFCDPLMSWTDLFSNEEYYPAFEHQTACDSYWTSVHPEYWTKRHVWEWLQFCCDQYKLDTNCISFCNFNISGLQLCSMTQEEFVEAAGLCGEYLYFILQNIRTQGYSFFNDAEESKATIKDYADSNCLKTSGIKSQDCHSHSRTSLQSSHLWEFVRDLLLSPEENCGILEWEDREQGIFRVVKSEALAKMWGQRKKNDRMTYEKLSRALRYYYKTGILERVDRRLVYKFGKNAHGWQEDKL
# Method in brief: as §1
# [8] = target: T7, ETV3 (Homo sapiens, UniProt P41162-2 1-143)
# T7 sequence: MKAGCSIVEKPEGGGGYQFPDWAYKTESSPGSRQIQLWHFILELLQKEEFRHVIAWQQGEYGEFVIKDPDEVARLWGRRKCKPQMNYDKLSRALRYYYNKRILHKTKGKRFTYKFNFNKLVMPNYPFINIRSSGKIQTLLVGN
# Method in brief: as §1
# [9] = target: ETV6 (Homo sapiens, UniProt P41212 1-452)
# Method in brief: as §1
# ETV1, sequence (P50549 whole entry, the tested form may be a part): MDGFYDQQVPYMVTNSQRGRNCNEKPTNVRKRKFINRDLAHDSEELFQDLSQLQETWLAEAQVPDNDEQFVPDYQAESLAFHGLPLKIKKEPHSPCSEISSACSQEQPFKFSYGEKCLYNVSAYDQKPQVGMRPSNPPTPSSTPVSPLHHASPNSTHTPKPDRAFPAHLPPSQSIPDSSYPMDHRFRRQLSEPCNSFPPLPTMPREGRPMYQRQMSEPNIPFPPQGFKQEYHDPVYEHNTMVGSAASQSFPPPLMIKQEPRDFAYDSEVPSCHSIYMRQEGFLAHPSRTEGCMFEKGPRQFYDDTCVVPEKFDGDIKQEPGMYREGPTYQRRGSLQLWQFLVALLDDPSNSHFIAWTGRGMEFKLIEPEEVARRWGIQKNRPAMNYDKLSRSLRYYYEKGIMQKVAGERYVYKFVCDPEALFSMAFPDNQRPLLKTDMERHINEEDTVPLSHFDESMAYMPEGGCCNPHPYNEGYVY
# ETV6, sequence (P41212 whole entry): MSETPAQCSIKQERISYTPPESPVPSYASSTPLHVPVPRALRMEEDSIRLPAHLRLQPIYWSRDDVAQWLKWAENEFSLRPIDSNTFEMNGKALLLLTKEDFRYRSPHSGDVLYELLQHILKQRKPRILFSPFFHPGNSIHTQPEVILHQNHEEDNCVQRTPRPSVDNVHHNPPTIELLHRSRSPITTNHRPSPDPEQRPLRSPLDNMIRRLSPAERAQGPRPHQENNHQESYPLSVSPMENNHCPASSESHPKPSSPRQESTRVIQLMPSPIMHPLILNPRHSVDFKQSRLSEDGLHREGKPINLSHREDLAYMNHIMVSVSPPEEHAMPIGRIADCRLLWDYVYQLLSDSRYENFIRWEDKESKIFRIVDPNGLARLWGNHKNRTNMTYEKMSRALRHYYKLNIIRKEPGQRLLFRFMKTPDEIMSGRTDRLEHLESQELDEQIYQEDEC
sequence,measurement,setting,value
AATTTG,binding signal,[1],"1.28 fold enrichment (6-mer frequency, TF over GST control)"
same,binding signal,[2],"1.28 fold enrichment (6-mer frequency, TF over GST control)"
same,binding signal,[3],"1.3 fold enrichment (6-mer frequency, TF over GST control)"
same,binding signal,[4],"1.32 fold enrichment (6-mer frequency, TF over GST control)"
same,binding signal,[5],"1.24 fold enrichment (6-mer frequency, TF over GST control)"
same,binding signal,[6],"1.38 fold enrichment (6-mer frequency, TF over GST control)"
same,binding signal,[7],"1.33 fold enrichment (6-mer frequency, TF over GST control)"
same,binding signal,[8],"1.39 fold enrichment (6-mer frequency, TF over GST control)"
same,binding signal,[9],"1.22 fold enrichment (6-mer frequency, TF over GST control)"
